Data on 93 compounds can be found in PubChem BioAssay AID2242 (National Center for Advancing Translational Sciences (NCATS), 2010).

In all, about 200,000 compounds went through this assay and about 720 (0.36%) were called active. Another 8% or so got no clear call; they are omitted. Calls follow the shape of the dose curve; as a rule, active = well fitted activation curve with a large enough effect; inconclusive = small, poorly fitted or top-dose-only effect, or effect the other way, or another doubt; inactive = flat fitted curve, though single readings scatter. The list shows a part of the results.
Potency is read from the fitted curve at half-maximal effect.

The assay addresses Lysosomal alpha-glucosidase (Homo sapiens) (UniProt P10253). Nature of the assay: qHTS Assay for Activators of Human alpha-Glucosidase as a Potential Chaperone Treatment of Pompe Disease. Also: nearly all actives have a fitted effect of over 80% in size.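 As to activity change, positive = activation: 0% = no enzyme basal signal and 100% = uninhibited enzyme activity.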 The following applies: purified enzyme, 4-MU-alpha-glucoside fluorescence, 20 min; series mostly up to 76.9 µM; activity change, positive = activation: at the top concentration. The method, boiled down:
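Fluorogenic assay, 4 nM enzyme, 400 uM 4-methylumbelliferyl-[…], pH 5.0 citrate/phosphate buffer with 0.005% Tween-20, compounds up to 77 uM, 20 min at room temperature. NaOH/glycine stop, Ex 365/Em 440 nm; AC50 from Hill fits.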
Background: In qHTS, concentration-response curves come from the screen itself.
On to `CCOCCCn1c(=NC(C)=O)c(C#N)cc2c(=O)n3cccc(C)c3nc21`, for which the Potency is 31.6 µM (active).

For `CC(=O)c1cc2cc(O)ccc2o1`, the Potency is 35.5 µM (active).

For `COc1ccc2cc3cc(C(=O)NCCN4CCc5ccccc5C4)oc3nc2c1`, the Potency was 35.5 µM (active).

On to `O=C(O)c1cc2c(s1)-c1ccccc1OC2`, for which the Potency was 31.6 µM (active).

Consider `C=CCSc1nnc(-c2cc3c(s2)-c2ccccc2CC3)o1`, for which the Potency is 25.1 µM (active).

Turning to `Cc1c(-c2cccc(NC(=O)c3ccco3)c2)nc2ncccn12`, the Potency is 35.5 µM (active).

As for `O=c1cccc2n1Cc1cc3ccccc3nc1-2`, the Potency was 35.5 µM (active).

Turning to `CCOC(=O)CC1C(=O)NCCN1C(=O)c1cc2c(=O)n3cccc(C)c3nc2s1` (stereo not drawn), the Potency was 31.6 µM (active).

Take `COC(=O)C1=CN(CC2CCCO2)C=C(C(=O)OC)C1c1ccsc1` (stereo not drawn): the Potency is 35.5 µM (active).

On to `COC(=O)C1=C(C)NC2=C(C(=O)CCC2)C1c1cccc(C)n1` (stereo not drawn), for which the Potency was 28.2 µM (active).

For `COC(=O)C1=CNC=C(C(=O)OC)C1c1ccccc1Cl`, the Potency was 31.6 µM (active).

Consider `CCC(C)NC(=O)c1cc2cc3ccc(OC)cc3nc2s1` (stereo not drawn), for which the Potency was 35.5 µM (active).

For `Nc1c(Cl)cc(Cl)cc1C(=O)OCC(=O)N1CCOCC1`, the Potency is 31.6 µM (active).

As for `COc1cccc(-c2nc(N3CCN(Cc4ccccc4)CC3)c3ccccc3n2)c1O`, the Potency was 39.8 µM (active).

Take `COc1ccc(/C=C/c2nnc(NC(=O)COc3cccc(C)c3)s2)cc1`: the Potency was 31.6 µM (active).

Regarding `CCN(CC)c1cc(C)c2cc(NC(=O)CNC(C)=O)ccc2n1`, the Potency was 35.5 µM (active).

As for `O=c1oc2c(CN3CCCCC3)c(O)ccc2c2c1CCCC2`, the Potency is 35.5 µM (active).

Turning to `COC(=O)c1c(N)n(-c2ccc(NC(C)=O)cc2)c2nc3ccccc3nc12`, the Potency was 28.2 µM (active).

As to `CC1=CN2C(=NC(=O)CC2(C)C(=O)N(CC(=O)NC2CCCC2)c2ccccc2C)C=C1` (stereo not drawn), the Potency is 35.5 µM (active).

For `COc1ccccc1NC(=O)CSc1nc2c(sc3ccccc32)c(=O)n1CCN(C)C`, the Potency was 35.5 µM (active).

Consider `COC(=O)C1=CNC=C(C(=O)OC)C1c1ccc(Cl)cc1`, for which the Potency was 35.5 µM (active).

As for `CC(=O)Oc1cc(OC(C)=O)c2c(C)cc(=O)oc2c1`, the Potency is 35.5 µM (active).

With `O=C1c2cnc3ncnn3c2CC2c3ccccc3CCN12` (stereo not drawn), the Potency was 12.6 µM (active).

On to `Cc1ccc(C)c(-n2c(=O)c(C#N)cc3c(=O)n4ccccc4nc32)c1`, for which the Potency is 35.5 µM (active).

Consider `O=C(c1cc2c(=O)n3ccccc3nc2s1)N1CCc2ccccc2C1`, for which the Potency was 44.7 µM (active).

With `COC(=O)c1ccc2c(=O)n(CCCCCC(=O)O)c(=O)[nH]c2c1`, the Potency is 31.6 µM (active).

As for `Cc1cc(=O)oc2cc(NS(=O)(=O)c3ccc(F)cc3)ccc12`, the Potency is 35.5 µM (active).

`COc1ccc2cc3cc(C(=O)NCc4ccco4)oc3nc2c1`: the Potency is 31.6 µM (active).

For the compound `CCNc1nc(N)c(C(=C(C#N)C#N)c2ccccc2)s1`, the Potency is 35.5 µM (active).

As to `Cc1ccc(Cc2c(C)c(C#N)c3[nH]c4ccccc4n3c2=O)cc1`, the Potency is 35.5 µM (active).

On to `CN1CCCc2cc(C#N)c(=O)[nH]c21`, for which the Potency was 39.8 µM (active).

Consider `Nc1cccc2nc3ccccc3cc12`, for which the Potency is 28.2 µM (active).

As for `Cc1cc(=O)oc2cc(OC(=O)CCN3C(=O)c4ccccc4C3=O)ccc12`, the Potency was 25.1 µM (active).

Turning to `COc1ccc(OC)c(C=Nc2ccccc2-c2nc3ccccc3[nH]2)c1`, the Potency was 28.2 µM (active).

As to `CCN1CCn2c3c(c4cc(Cl)ccc42)CCCC31` (stereo not drawn), the Potency was 31.6 µM (active).

Regarding `CC(C)CCn1c(N)c(S(=O)(=O)c2cccs2)c2nc3ccccc3nc21`, the Potency was 35.5 µM (active).

As for `CC(=O)Oc1ccc2c(C)cc(=O)[nH]c2c1`, the Potency was 20 µM (active).

With `CN(C)CCCNS(=O)(=O)c1ccc(N2CCC(c3ccc(Cl)cc3)=N2)cc1`, the Potency was 35.5 µM (active).

Take `Cc1c(Cc2ccccc2)c(=O)oc2c(CN(C)C)c(O)c(Cl)cc12`: the Potency is 35.5 µM (active).

`COC(=O)C1=CN(C)C=C(C(=O)OC)C1c1ccccc1Cl`: the Potency is 31.6 µM (active).

On to `CCOC(=O)c1cc2c(=O)n3ccccc3nc2n(CCCOC)c1=NC(=O)c1cccnc1`, for which the Potency was 35.5 µM (active).

For `CCSc1ccc(-c2nn(-c3ccccc3)cc2/C=C(/C#N)C(=O)NCCCOC)cc1`, the Potency is 35.5 µM (active).

`CC1(C)Cc2nc(N3CCCC3)c(C#N)cc2CO1`: the Potency is 35.5 µM (active).

In the case of `CC(=O)c1ccc(-c2cccs2)s1`, the Potency was 35.5 µM (active).

On to `Cn1c(-c2cc3ccc(OC(=O)C(C)(C)C)cc3oc2=O)nc2ccccc21`, for which the Potency was 39.8 µM (active).

Take `CCN(CC)CCCNC(=O)CCC(=O)Nc1ccc2nc(N3CCC(C)CC3)cc(C)c2c1`: the Potency is 39.8 µM (active).

For `COc1cccc2c(=O)c3c(cnn3C)n(C)c12`, the Potency is 31.6 µM (active).

Turning to `COCCNC(=O)c1c(N)n(CCCn2ccnc2)c2nc3ccccc3nc12`, the Potency was 35.5 µM (active).

For `COC(=O)C1=CN(C)C=C(C(=O)OC)C1c1ccc(Cl)cc1Cl`, the Potency is 25.1 µM (active).

Regarding `Cc1ccc(S(=O)(=O)NC(CC(C)C)C(=O)Oc2ccc3c4c(c(=O)oc3c2)CCC4)cc1` (stereo not drawn), the Potency was 35.5 µM (active).

Turning to `COC(=O)C1=CN(C(C)C)C=C(C(=O)OC)C1c1cccc(OC)c1`, the Potency was 28.2 µM (active).

With `COCCN(CCOC)Cc1c(O)ccc2c3c(c(=O)oc12)CCC3`, the Potency is 35.5 µM (active).

Turning to `N#Cc1c(-c2cccc(Br)c2)cc(-c2ccco2)[nH]c1=O`, the Potency is 39.8 µM (active).

In the case of `O=C(Nc1cccc(-c2cn3cccnc3n2)c1)c1ccco1`, the Potency was 28.2 µM (active).

For `CCOC(=O)c1cc2c(=O)n3ccccc3nc2n(CCCOC)c1=NC(C)=O`, the Potency was 35.5 µM (active).

Take `COCCN1C=C(C(=O)OC)C(c2ccccc2Cl)C(C(=O)OC)=C1`: the Potency was 31.6 µM (active).

With `Clc1ccc(/C=C/c2nc3ccccc3[nH]2)c(Cl)c1`, the Potency is 35.5 µM (active).

For the compound `O=c1oc2c(CN3CCOCC3)c(O)c(Cl)cc2c2c1CCC2`, the Potency is 35.5 µM (active).

For the compound `Cc1c(O)ccc2c3c(c(=O)oc12)CCC(C)C3` (stereo not drawn), the Potency is 35.5 µM (active).

Regarding `N#Cc1cc2c(=O)n3ccccc3nc2n(-c2ccccc2Cl)c1=O`, the Potency was 35.5 µM (active).

On to `Cc1cccn2c(=O)c3cc(C#N)c(=O)n(Cc4cccnc4)c3nc12`, for which the Potency is 3.98 µM (active).

On to `Fc1ccc(CSc2nnc(-c3cc4c(s3)-c3ccccc3CC4)o2)cc1`, for which the Potency was 28.2 µM (active).

Regarding `CCCCN1C=C(C(=O)OC)C(c2ccccc2Cl)C(C(=O)OC)=C1`, the Potency was 22.4 µM (active).

As to `COc1ccc(-c2cn3cccnc3n2)cc1Br`, the Potency was 35.5 µM (active).

On to `COc1ccc2cc3cc(C(=O)NCCN4CCN(Cc5ccccc5)CC4)oc3nc2c1`, for which the Potency is 28.2 µM (active).

In the case of `N#Cc1c(C(F)(F)F)cc(-c2ccc(Cl)cc2)[nH]c1=O`, the Potency was 39.8 µM (active).

With `C=CCNc1oc(-c2cccc3ccccc23)nc1C#N`, the Potency was 31.6 µM (active).

As for `CN(C)c1oc(/C=C/c2ccccc2)nc1C#N`, the Potency is 31.6 µM (active).

For `COC(=O)CNC(=O)COC(=O)c1cc(Cl)cc(Cl)c1N`, the Potency is 39.8 µM (active).

For `CCCCc1cc(=O)oc2c(CN3CCCC3)c(O)c(Cl)cc12`, the Potency was 31.6 µM (active).

For the compound `CC(C)(C)OC(=O)c1c(N)n(CCCN2CCCC2=O)c2nc3ccccc3nc12`, the Potency is 31.6 µM (active).

On to `Cc1ccc2nc(-c3ccc(NS(=O)(=O)c4ccc(F)c(F)c4)cc3)sc2c1`, for which the Potency was 3.55 µM (active).

As to `Cc1c(-c2cccc(NC(=O)c3cccs3)c2)nc2ncccn12`, the Potency was 31.6 µM (active).

Turning to `Cc1cc(=O)oc2c(CN(C)Cc3ccccc3)c(O)ccc12`, the Potency is 35.5 µM (active).

For `CNc1nc(-c2ccccc2)cc(C)c1S(C)(=O)=O`, the Potency is 28.2 µM (active).

With `CC(=O)Nc1nc2ccc(-c3nc4ccccc4o3)cc2s1`, the Potency was 25.1 µM (active).

Regarding `CCOC(=O)c1oc2ccccc2c1NC(=O)COc1ccc(F)cc1`, the Potency was 35.5 µM (active).

On to `Cc1cc(NC(C)C)n2c(nc3ccccc32)c1C#N`, for which the Potency is 35.5 µM (active).

For the compound `Nc1c(C(=O)NCCN2CCOCC2)c2nc3ccccc3nc2n1-c1cccc(F)c1`, the Potency is 35.5 µM (active).

Regarding `Cc1cccc(N=c2oc3cc(O)ccc3cc2C(N)=O)c1`, the Potency was 35.5 µM (active).

Turning to `COc1ccccc1-c1cc(C(F)(F)F)c(C#N)c(=O)[nH]1`, the Potency was 39.8 µM (active).

In the case of `Nc1ccc(-c2nc3ccc(-c4nc5ccccc5o4)cc3[nH]2)cc1`, the Potency was 28.2 µM (active).

`C=CCn1c(N)c(C(=O)OCC(C)C)c2nc3ccccc3nc21`: the Potency was 35.5 µM (active).

For `COc1ccccc1N=c1oc2cc(O)ccc2cc1C(N)=O`, the Potency is 28.2 µM (active).

Consider `CC(=O)/C=C(\C)Nc1ccc(-c2cnc(-c3ccccc3)o2)cc1`, for which the Potency is 39.8 µM (active).

As to `CSc1nc2n(n1)C(c1ccccn1)C1=C(CC(C)(C)CC1=O)N2` (stereo not drawn), the Potency is 35.5 µM (active).

`CC12CCC(=O)N1c1c(sc3nc(N4CCOCC4)c4c(c13)CCCC4)C(=O)N2` (stereo not drawn): the Potency is 35.5 µM (active).

For `CCOC(=O)c1cc2c(=O)n3ccccc3nc2n(CC2CCCO2)c1=NC(C)=O` (stereo not drawn), the Potency was 35.5 µM (active).

With `CCCCCn1c(N)c(C#N)c2nc3ccccc3nc21`, the Potency was 35.5 µM (active).

`CCOc1cc(C2C3=C(CCCC3=O)N(CCC(=O)O)C3=C2C(=O)CCC3)ccc1OS(=O)(=O)c1ccc(C)cc1`: the Potency was 35.5 µM (active).

In the case of `CCOC(=O)/C(C#N)=C/c1cn(CCC(=O)O)nc1-c1ccc(Br)cc1`, the “activity change, positive = activation” value was 9.4e-05% (inactive).

In the case of `CC(=O)Oc1ccc2cc(-c3nc4ccccc4n3C)c(=O)oc2c1`, the Potency is 35.5 µM (active).

Take `N#Cc1cnn2c3c(cnc12)C(=O)N1CCc2ccccc2C1C3` (stereo not drawn): the Potency was 3.98 µM (active).
